Data on 92 sequences can be found in the supplement of paper PMC11417369.

In all, about 25,000 sequences were measured (“ln(normalized median fluorescence intensity)”: median about 9.7, highest 2% from about 11 on). This excerpt belongs to a sample that is enriched for the highest values.

For the assay, the system named is PfAP2-HC AP2 domain (GST-tagged). In words: gcPBM binding intensity (ln(normalized median fluorescence intensity)); higher = stronger DNA binding. An outline of the steps:
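Binding of GST-tagged P. falciparum DNA-binding domains, expressed in E. coli and used at about 25 μg on average, was carried out for 1 h in 1× PBS containing 1% milk, 0.2 mg/ml BSA, 0.5% salmon testes DNA and 0.03% Triton X-100. The target was an Agilent 4 × 180k array of primer-extended double-stranded 36-bp intergenic genomic probes plus negative controls, read with Alexa488 anti-GST antibody at 488 nm. Binding intensity is the highest Masliner-normalised natural-log median intensity across replicate spots of either probe orientation.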
In the case of “CTTATATTAAGTATTACACACATATATATAAATGCA [CACACA_site4581]”, the “gcPBM binding intensity (ln)” value was found to be 9.65. As for “ACATAATTAACAAATACACACACACCCACCCACAAA [CACACA_site8069]”, the figure is 10.7. Consider “TTTTTTTAAAACAAAAAAAAAAAAAAAAAAAAAAAA [TGCATGCA_negctrl_site418]”, for which the “gcPBM binding intensity (ln)” value came to 8.22. Regarding ATACCTATTTGATGAGTGCATTATCCAATATATGTA, the “gcPBM binding intensity (ln)” value worked out at 9.59. As for “CAAAAAAACAAACACACACACACACCGATATATATA [CACACA_site9218]”, the figure is 10.5.

For the sequence “CACCCATACACATACAAACACACATTCTATATATAT [CACACA_site1600]”, the “gcPBM binding intensity (ln)” value is 10.1. With “AATATATATAAATAAACACACACAAATATAATAAAA [CACACA_site9176]” the figure was 10.8; with “TATACCTATAGACACACACACATATAGATTTATATA [CACACA_site7124]”, 11.1; with “TATACACCCAGACACACACACACACCCAAAAAAAAA [CACACA_site497]”, 10.9.

“TACAAACAAACACATAGCAATATATGTTATCAAAAA [XGTACX_negctrl_site1]”: the “gcPBM binding intensity (ln)” value turned out to be 9.81. Consider “TTTAAGCAAAAACACACACACATATATATATATATA [CACACA_site349]”, for which the “gcPBM binding intensity (ln)” value came out at 11.1. As to “AAAAAGAAAAAAAACACACACAAATATAAATAAATA [CACACA_site1183]”, the “gcPBM binding intensity (ln)” value is 10.2. With “ATAGACAGCGCACAAACACACAAACACAGACCCCCA [CACACA_site4409]” the figure was 10.2; with “GACAATAAAAAGAAAAGTACATATATAAATTAACCA [XGTACX_site7858]”, 9.65.

Take “TTACGAATAAAACAGTGTACATTGAATTTCTATGAG [XGTACX_site4771]”: the “gcPBM binding intensity (ln)” value is 9.51. With “CTATTTCAGAAACACACACACACAAACAAACATATA [CACACA_site978]” the figure was 10.4; with “CATATATTTTGAAACACACACATATATAATATACAT [CACACA_site1158]”, 10.4; with “AAAAAAAAAAGACACACACACATAGACCTCCAATAG [CACACA_site7646]”, 10.5. As for “TTATGATGGTCTTTATAAGGGCACATTAAATTCGGC [TGCATGCA_negctrl_site166]”, the figure is 9.35; as for “ATAAATATAGGACACACACACATATTATATATATAT [CACACA_site5658]”, 10.5; as for “AAAAATATAAATGACACACACTTAAAAACAAAGAAA [CACACA_site4540]”, 10.2. With “TTGGCATACGGACACACACACACACCCAGACATATA [CACACA_site4492]” the figure was 10.4.

For “ATATATCTATATGTGTGTACATATAAGTATTTATAT [XGTACX_site5333]”, the “gcPBM binding intensity (ln)” value was found to be 9.87. With “GAATAATATGGACATACACACATATACATACATATA [CACACA_site2114]” the figure was 10.1; with “CTCCATATGAAACACACACACAAATGAAAAAAATAT [CACACA_site3018]”, 11; with “GTAAAAAAAGAGCACACACACAAAAACACCCACAAA [CACACA_site1292]”, 10.9.

For “ATTAATATATTTACCACACACCCATTTCGATTTTAT [CACACA_site3605]”, the “gcPBM binding intensity (ln)” value turned out to be 10.3. As for “TCAAAGCACACATACACACACATATAGATTTATATA [CACACA_site6272]”, the figure is 10.2. As for “ATCTTTTATATATTCACACATAAAATTATACAGATA [CACACA_site5277]”, the figure is 9.46; as for “ATAAATGACAGACACACACACAAAAAAAAAAAACAA [CACACA_site2626]”, 11.5; as for “AAATATAAAAATAGCACACATATATACATATATATA [CACACA_site56]”, 9.88. In the case of “AAAAAAAAAAAAAAAACACACACATATATATAATAT [CACACA_site9038]”, the “gcPBM binding intensity (ln)” value came to 10.3. With “AAACTTGACGAACACACACACACATATATAAAAAAA [CACACA_site6494]” the figure was 11.5; with “AAAATATATACACAAACATGCATATAATAAATAAAT [TGCATGCA_site711]”, 9.99; with “AAACATAAGAGACACACACACATATATAAATAAATA [CACACA_site7674]”, 10.5. With “AATATAATATATATTAGTACATATATATATATATAT [XGTACX_site870]” the figure was 9.58; with “TATATATAAAAAACATGTACACAAATTTACATACAT [XGTACX_site4777]”, 9.79; with “AGTATACATATATATACACACATATATATATATATA [CACACA_site300]”, 9.8.

Consider “TAAATAAATTTATACACACACACACGGATATAAATA [CACACA_site6532]”, for which the “gcPBM binding intensity (ln)” value was found to be 10.6. Consider “ATTTCACAGAGACACACACACAATATATTTCCTTTT [CACACA_site7773]”, for which the “gcPBM binding intensity (ln)” value came to 10.3. In the case of “AAAATATAATATATTACACACATATATTTTATAAGT [CACACA_site668]”, the “gcPBM binding intensity (ln)” value amounted to 9.82.

On to “ATATACTTTTTTTTTTTTTTTTTAACGTTATTTATG [CACACA_negctrl_site1277]”, for which the “gcPBM binding intensity (ln)” value was determined as 9.64. Consider “AATGAACTCACGAGCACACACACACCGATATATATA [CACACA_site4710]”, for which the “gcPBM binding intensity (ln)” value was found to be 11. With “TTTATTAAGAAACACACACACACACCCAAAATAAAA [CACACA_site242]” the figure was 10.5; with “AAATAAAACAGACACACACACACATACACAAAAAAA [CACACA_site7753]”, 10.9. “ATAAAACAAAAATATAAACACACATACATTGGTTTT [CACACA_site8809]”: the “gcPBM binding intensity (ln)” value amounted to 10.1. For “AAAAAAAAAAAAAACACACACACACCCAAATATATA [CACACA_site1169]”, the “gcPBM binding intensity (ln)” value was determined as 11.3. Turning to “ATAAAATGGGCAAACACACACAAAAAAAAGATATAT [CACACA_site1648]”, the “gcPBM binding intensity (ln)” value was 10.3. Turning to “AACATATACACGAACACACACACATATATATATATA [CACACA_site502]”, the “gcPBM binding intensity (ln)” value is 11.6. With “TGAATATTTACTTTAGCACACAATTTGTATTTGATT [CACACA_site960]” the figure was 9.86; with “AAATTGTCAAAACACGCACACACATATACATAATAA [CACACA_site1743]”, 10.9.

Consider “AAAAAAATTAGACACACACACACATATAAATATGTA [CACACA_site6618]”, for which the “gcPBM binding intensity (ln)” value was determined as 10.8. For “AATAATACAAAAGTTCAACAAAAAAAAAAAAAAAAT [CACACA_negctrl_site952]”, the “gcPBM binding intensity (ln)” value stood at 9.75. With “TTTTAATTAGTACAAACACACATATACACCCAAAAA [CACACA_site5422]” the figure was 10. On to “TTAAAATTTTTCAAAAGTACATAAATAATATATATT [XGTACX_site4694]”, for which the “gcPBM binding intensity (ln)” value was determined as 9.32. Take “ATACATTCAATGAAATGTACGTTTATTTACAGAAGA [XGTACX_site2999]”: the “gcPBM binding intensity (ln)” value was determined as 9.6. Regarding “CGTATTTATATAATTACACACCATATTTTAATTATT [CACACA_site5960]”, the “gcPBM binding intensity (ln)” value stood at 9.76.

As for “AAAAAAAACGGACACACACACATACCCATACATACA [CACACA_site5574]”, the “gcPBM binding intensity (ln)” value stood at 10.5. For “ATACATATTCTTATTTGTACTTATTATAAAATGGTC [XGTACX_site6584]”, the “gcPBM binding intensity (ln)” value is 9.56.

For the sequence “AACAAAATAAGACACACACACAAATGTACCTATATA [CACACA_site7189]”, the “gcPBM binding intensity (ln)” value is 10.4.

In the case of ATGTTATAATTTAGTGTGCACATATTAAGAGGAACA, the “gcPBM binding intensity (ln)” value was 10.1. As for “CACATACACATACAAACACACATTATATATATATAT [CACACA_site8460]”, the figure is 10.4; as for “CAAACACCCAAACACACACACACATACATACATACA [CACACA_site8044]”, 10.7; as for “ATATAACATGGACACACACACATATATATATATTAT [CACACA_site6135]”, 10.4.

“TACCCACGTATATATATACACACTAATATACACCCA [CACACA_site9381]”: the “gcPBM binding intensity (ln)” value worked out at 9.88. With “AAAAAAAATAATTTGCGTACATAAAAATTTATAGGA [XGTACX_site3016]” the figure was 9.58; with “ACATAAATTTAATACACACACAAAGAAAAAAAAAAA [CACACA_site4088]”, 10.9; with “ACTTGTAAGAAACACACACACACACCGATATATATA [CACACA_site4594]”, 11.2. As for “CATATAAAAGGACACACACACACATATATATATATA [CACACA_site4674]”, the figure is 11.6.

With “TATCATATATTATATGCACACATGTTTTTCAAGAAT [CACACA_site1892]”, the “gcPBM binding intensity (ln)” value amounted to 9.74. As for “AAGATAATTACGCACACACACACACGCCCACAACTA [CACACA_site7255]”, the figure is 11.4. With “TTTTATTATTTTTGTTGTACAGTATACTGTATGATT [XGTACX_site5359]” the figure was 9.69. As for “ATGATTATACAAAATATACACACGTGGACACAAATA [CACACA_site8304]”, the figure is 10.3; as for TTTTTGTTACCTATTGTGCACTTCATATAAATTAAA, 9.74; as for “AATATCTAAATAAAGTGTACTTACCTTATTAATTAT [XGTACX_site2276]”, 9.64. Regarding “TAGGAAAAGAAAAGCACACACATAAATAGATATATA [CACACA_site6382]”, the “gcPBM binding intensity (ln)” value was determined as 10.3. On to “TATATAAATATACATTGTACTCAACATTTTCATTAA [XGTACX_site3690]”, for which the “gcPBM binding intensity (ln)” value was 9.62.

“AAAAAAAAAAAAAAAAAAAAACACCCAAAAAAATAT [XGTACX_negctrl_site210]”: the “gcPBM binding intensity (ln)” value worked out at 10.1. With “ACGTTTTATTTTTATTGTACTCACATTGAAATGAAT [XGTACX_site6094]” the figure was 10. “TTAAATAAAAAAATAACACACATATAAATCTATATG [CACACA_site7482]”: the “gcPBM binding intensity (ln)” value was 9.75. As for “TATTAAACGAAACACACACACACACCCATATATAAA [CACACA_site759]”, the figure is 11.5.

With “TAATAAATAGGACACACACACATATTTATATATCAT [CACACA_site6771]”, the “gcPBM binding intensity (ln)” value amounted to 11.

For “ATAGAATAAATTTTGTCATTTATTCCTTATATATAA [GTGCAC_negctrl_site227]”, the “gcPBM binding intensity (ln)” value turned out to be 9.56.

For “CACAAACAAAAACACACACACACACCCACAAAAATG [CACACA_site2429]”, the “gcPBM binding intensity (ln)” value was 11. With “GTTACACCAACAAACACACACACACCCACCCACAAA [CACACA_site2427]”, the “gcPBM binding intensity (ln)” value is 10.6. Consider “TTTTAATATTTTAAGAGTACAGAAATATATAATATG [XGTACX_site4955]”, for which the “gcPBM binding intensity (ln)” value turned out to be 9.33. With “TCATAGTATGGACACACACACACACCCATATATATA [CACACA_site5033]” the figure was 11.2; with “GGATATTCATTAACCACACACACAAAAAAAATAAAA [CACACA_site3800]”, 11.2. With “CACACTTTATAATGTTGTACGATACATTATACCAAA [XGTACX_site941]” the figure was 9.67. “TATGGTAAATACAACACACACACATATGTATTTATA [CACACA_site4666]”: the “gcPBM binding intensity (ln)” value was found to be 10.3. As for “AACTTTATTCCTAATTGTACACATATATATATATAT [XGTACX_site6823]”, the figure is 10. As to “AAAAAAGAATAGCACACACACATATATAAATATAAA [CACACA_site4518]”, the “gcPBM binding intensity (ln)” value was 10.5.
